Measurements from PubChem BioAssay (NCATS).
Records with an inconclusive call do not appear. Activity calls are given as the source filed them. Calls come from the whole dose curve; as a rule, active = well fitted curve in the direction sought with a large enough effect; inconclusive = small, poorly fitted or top-dose-only effect, or another doubt; inactive = no such curve, though single readings can be large; an effect the other way counts as inactive or inconclusive.

Assays:
[1] = system: NIH3T3; experiment: Cytotoxic Profiling of Annotated Libraries Using Quantitative High-Throughput Screening (AID 1296008); details: Five cell lines viability, CellTiter-Glo ATP luminescence, 48-72 h; max response: hits give low values; note: nearly all actives have a fitted effect of over 60% in size
Outline: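 Cells exposed to compounds for 48 or 72 hr at 37 degrees Celsius. Viability read as ATP-coupled luminescence with CellTiter-Glo after 10 min at room temperature.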

[2] = system: HACAT; experiment: qHTS assay to identify novel small-molecules to repurpose for Merkel cell carcinoma treatment (AID 1296009); details: MCC and control cell lines, CellTiter-Glo viability, 72 h; at 44.8 µM (top of the series) unless noted; note: nearly all actives have a fitted effect of over 60% in size
Outline: (§1)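 Cells were incubated with compound for 72 hr at 37 degree celsius before CellTiter-Glo addition. Luminescence was normalized with no-cell wells as full cytotoxicity and DMSO as baseline.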

[3] = system: MCC-13; experiment: as above; details: MCC and control cell lines, CellTiter-Glo viability, 72 h; series mostly up to 46 µM
Outline: as §1

[4] = system: MCC-26; experiment: as above; details: MCC and control cell lines, CellTiter-Glo viability, 72 h; series mostly up to 46 µM
Outline: as §1

[5] = system: MKL-1; experiment: as above; details: MCC and control cell lines, CellTiter-Glo viability, 72 h; series mostly up to 46 µM
Outline: as §1

[6] = system: MKL-2; experiment: as above; details: MCC and control cell lines, CellTiter-Glo viability, 72 h; series mostly up to 46 µM
Outline: as §1

[7] = system: UISO; experiment: as above; details: MCC and control cell lines, CellTiter-Glo viability, 72 h; series mostly up to 46 µM
Outline: as §1

[8] = system: WaGa; experiment: as above; details: MCC and control cell lines, CellTiter-Glo viability, 72 h; series mostly up to 46 µM
Outline: as §1

[9] = system: C33A; experiment: Primary qHTS to identify gynecologic anti-cancer compounds using libraries of approved drugs and bioactive compounds (AID 1345084); details: Gynecologic cancer cell panel viability, ATPlite luminescence, 48 h; series mostly up to 57.5 µM; note: nearly all actives have a fitted effect of over 55% in size
Outline: (§2)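 Cells, 1,000 per well, were allowed to settle for 16 h at 37 C before compound addition. Five concentrations were tested for 48 h, and viability was read by ATPlite luminescence after 15 min at room temperature.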

[10] = system: CAOV3; experiment: as above; details: Gynecologic cancer cell panel viability, ATPlite luminescence, 48 h; series mostly up to 57.5 µM
Outline: as §2

[11] = system: CASKI; experiment: as above; details: Gynecologic cancer cell panel viability, ATPlite luminescence, 48 h; series mostly up to 57.5 µM
Outline: as §2

[12] = system: Es-2; experiment: as above; details: Gynecologic cancer cell panel viability, ATPlite luminescence, 48 h; series mostly up to 57.5 µM
Outline: as §2

[13] = system: HeLa; experiment: as above; details: Gynecologic cancer cell panel viability, ATPlite luminescence, 48 h; series mostly up to 57.5 µM
Outline: as §2

[14] = system: Hek293T; experiment: as above; details: Gynecologic cancer cell panel viability, ATPlite luminescence, 48 h, control line for the selectivity index; series mostly up to 57.5 µM
Outline: as §2

[15] = system: JEG-3; experiment: as above; details: Gynecologic cancer cell panel viability, ATPlite luminescence, 48 h; series mostly up to 57.5 µM
Outline: as §2

[16] = system: OV90; experiment: as above; details: Gynecologic cancer cell panel viability, ATPlite luminescence, 48 h; series mostly up to 57.5 µM
Outline: as §2

[17] = system: PA-1; experiment: as above; details: Gynecologic cancer cell panel viability, ATPlite luminescence, 48 h; series mostly up to 57.5 µM
Outline: as §2

[18] = system: SKOV3; experiment: as above; details: Gynecologic cancer cell panel viability, ATPlite luminescence, 48 h; series mostly up to 57.5 µM
Outline: as §2

[19] = system: HEK293T; experiment: qHTS assay to identify novel small-molecules to repurpose for Merkel cell carcinoma treatment (AID 1296009); details: MCC and control cell lines, CellTiter-Glo viability, 72 h; at 44.8 µM (top of the series) unless noted; note: nearly all actives have a fitted effect of over 60% in size
Outline: as §1
% is set by controls: 0 for no effect and ±100 for the full control effect.

CN(C(=O)C(Cl)Cl)c1ccc(OC(=O)c2ccco2)cc1
inactive: max response [1] 1.4% | outcome [2] | Potency [3] | Potency [4] | Potency [5] | Potency [6] | Potency [7] | Potency [8] | Potency [9] | Potency [10] | Potency [11] | Potency [12] | Potency [13] | Potency [14] | Potency [15] | Potency [16] | Potency [17] | Potency [18]

CC(C(=O)O)c1ccc(/C=C2\CCCCC2=O)cc1 (stereo not drawn)
inactive: max response [1] 3.05% | outcome [2] | Potency [3] | Potency [4] | Potency [5] | Potency [6] | Potency [7] | Potency [8] | Potency [9] | Potency [10] | Potency [11] | Potency [12] | Potency [13] | Potency [14] | Potency [15] | Potency [16] | Potency [17]

CCCCCCCC(=O)[O-].CCCCCCCC(=O)[O-].[Zn+2]
inactive: max response [1] 4.51% | outcome [2] | Potency [3] | Potency [4] | Potency [5] | Potency [6] | Potency [7] | Potency [8] | Potency [9] | Potency [10] | Potency [11] | Potency [12] | Potency [13] | Potency [14] | Potency [15] | Potency [16] | Potency [17] | Potency [18]

Nc1c(I)cc(I)c(C(=O)N(CCC(=O)O)c2ccccc2)c1I
inactive: max response [1] 0.521% | outcome [2] | Potency [3] | Potency [4] | Potency [5] | Potency [6] | Potency [7] | Potency [8] | Potency [9] | Potency [10] | Potency [11] | Potency [12] | Potency [13] | Potency [14] | Potency [15] | Potency [16] | Potency [17]

COc1cc(NS(=O)(=O)c2ccc(N)cc2)nc(C)n1
inactive: max response [1] 4.73% | outcome [19] | Potency [3] | Potency [4] | Potency [5] | Potency [6] | Potency [7] | Potency [8] | Potency [9] | Potency [10] | Potency [11] | Potency [12] | Potency [13] | Potency [14] | Potency [15] | Potency [16] | Potency [17] | Potency [18]
